Reference: the supplement of paper PMC11732987, “Enantioselective OTUD7B fragment discovery through chemoproteomics screening and high-throughput optimisation” (Communications Chemistry, 2025)

compound: ClCC(=O)N1CCCC1=O; assay: log2 ratio of Biotin-Ahx-Ub-VS probe labelling (fragment/DMSO); higher = less target engagement (more negative = stronger competition), active = hit call of the paper (q ≤ 0.05, log2 ratio ≤ -1); conditions: compound concentration: 200 uM; treatment time: 3 h
Procedure: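 Competitive ABPP in HEK293T cell lysate. Lysates were treated with each chloroacetamide fragment at 200 µM for 3 h, then with Biotin-Ahx-Ub-VS (0.5 µM, 1 h), NeutrAvidin-enriched and analysed by diaPASEF LC-MS/MS. Protein LFQ was median-normalised; average log2 ratio is fragment/DMSO from an unpaired t-test (n=3 treated, n=44 DMSO). Hits: q ≤ 0.05, log2 ratio ≤ -1, unique peptides ≥ 2.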

Chain of UniProt Q86UV5 (Q86UV5 whole entry): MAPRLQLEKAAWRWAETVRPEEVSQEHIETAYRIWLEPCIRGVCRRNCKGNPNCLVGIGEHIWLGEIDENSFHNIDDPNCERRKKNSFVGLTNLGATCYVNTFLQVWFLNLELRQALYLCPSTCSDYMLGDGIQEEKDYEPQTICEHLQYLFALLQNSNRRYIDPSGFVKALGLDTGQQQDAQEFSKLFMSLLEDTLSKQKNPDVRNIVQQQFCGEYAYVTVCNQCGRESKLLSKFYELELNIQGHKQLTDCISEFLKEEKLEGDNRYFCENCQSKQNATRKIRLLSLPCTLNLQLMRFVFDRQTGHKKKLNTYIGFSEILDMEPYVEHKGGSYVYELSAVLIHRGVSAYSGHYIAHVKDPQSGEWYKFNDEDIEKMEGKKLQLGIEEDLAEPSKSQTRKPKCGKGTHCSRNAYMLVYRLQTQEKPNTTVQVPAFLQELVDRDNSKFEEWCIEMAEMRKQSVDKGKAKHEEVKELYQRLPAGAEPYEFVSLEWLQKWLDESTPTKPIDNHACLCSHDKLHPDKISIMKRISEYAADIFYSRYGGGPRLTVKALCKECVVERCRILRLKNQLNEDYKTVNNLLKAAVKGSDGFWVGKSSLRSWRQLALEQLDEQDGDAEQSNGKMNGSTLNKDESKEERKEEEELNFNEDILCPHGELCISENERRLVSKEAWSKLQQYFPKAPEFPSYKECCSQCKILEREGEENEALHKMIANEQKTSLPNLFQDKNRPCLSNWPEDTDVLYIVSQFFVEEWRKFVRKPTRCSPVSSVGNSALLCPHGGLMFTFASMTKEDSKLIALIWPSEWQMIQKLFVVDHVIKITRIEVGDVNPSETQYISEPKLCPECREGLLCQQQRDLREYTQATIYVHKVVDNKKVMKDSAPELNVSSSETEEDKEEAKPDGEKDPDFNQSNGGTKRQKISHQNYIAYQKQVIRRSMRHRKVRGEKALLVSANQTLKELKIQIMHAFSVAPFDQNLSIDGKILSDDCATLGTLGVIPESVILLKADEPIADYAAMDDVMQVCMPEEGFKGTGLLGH
Chain of UniProt Q9P2H5 (Q9P2H5 whole entry): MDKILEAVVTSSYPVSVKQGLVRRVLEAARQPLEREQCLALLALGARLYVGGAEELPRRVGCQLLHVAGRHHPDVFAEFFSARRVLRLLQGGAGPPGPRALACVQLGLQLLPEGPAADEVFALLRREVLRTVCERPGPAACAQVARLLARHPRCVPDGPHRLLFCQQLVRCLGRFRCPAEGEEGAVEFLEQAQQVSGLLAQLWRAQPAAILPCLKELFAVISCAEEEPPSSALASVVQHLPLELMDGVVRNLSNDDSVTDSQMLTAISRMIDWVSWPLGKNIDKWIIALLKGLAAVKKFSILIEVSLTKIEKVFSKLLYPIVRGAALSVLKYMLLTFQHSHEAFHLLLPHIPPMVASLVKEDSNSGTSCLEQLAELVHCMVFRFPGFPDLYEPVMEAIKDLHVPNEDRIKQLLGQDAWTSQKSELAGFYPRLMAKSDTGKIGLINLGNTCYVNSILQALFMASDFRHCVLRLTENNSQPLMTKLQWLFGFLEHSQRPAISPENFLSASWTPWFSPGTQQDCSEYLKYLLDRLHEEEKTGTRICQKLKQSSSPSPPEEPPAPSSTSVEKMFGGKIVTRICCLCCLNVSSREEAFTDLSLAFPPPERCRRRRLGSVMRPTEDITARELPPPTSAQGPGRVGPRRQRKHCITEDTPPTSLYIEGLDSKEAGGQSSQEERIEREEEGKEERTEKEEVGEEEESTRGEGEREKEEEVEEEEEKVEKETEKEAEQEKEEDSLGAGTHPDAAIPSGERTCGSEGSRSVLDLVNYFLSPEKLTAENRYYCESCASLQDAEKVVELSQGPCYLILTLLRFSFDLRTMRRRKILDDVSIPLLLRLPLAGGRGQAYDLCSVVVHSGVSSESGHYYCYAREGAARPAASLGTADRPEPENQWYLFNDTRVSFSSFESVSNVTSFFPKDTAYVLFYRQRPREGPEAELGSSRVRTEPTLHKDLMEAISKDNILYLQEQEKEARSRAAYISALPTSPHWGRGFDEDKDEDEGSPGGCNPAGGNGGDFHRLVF
Chain of UniProt P54252 (P54252 whole entry): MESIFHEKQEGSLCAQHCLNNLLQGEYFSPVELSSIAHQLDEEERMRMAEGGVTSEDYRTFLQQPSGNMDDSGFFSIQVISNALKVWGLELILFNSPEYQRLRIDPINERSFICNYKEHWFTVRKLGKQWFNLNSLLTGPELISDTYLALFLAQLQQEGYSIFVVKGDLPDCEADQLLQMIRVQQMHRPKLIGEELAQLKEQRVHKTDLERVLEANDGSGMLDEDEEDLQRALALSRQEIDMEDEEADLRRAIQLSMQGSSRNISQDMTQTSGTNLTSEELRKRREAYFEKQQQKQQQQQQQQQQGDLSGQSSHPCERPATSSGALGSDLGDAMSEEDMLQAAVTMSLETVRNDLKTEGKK
Chain of UniProt Q6GQQ9 (Q6GQQ9 whole entry): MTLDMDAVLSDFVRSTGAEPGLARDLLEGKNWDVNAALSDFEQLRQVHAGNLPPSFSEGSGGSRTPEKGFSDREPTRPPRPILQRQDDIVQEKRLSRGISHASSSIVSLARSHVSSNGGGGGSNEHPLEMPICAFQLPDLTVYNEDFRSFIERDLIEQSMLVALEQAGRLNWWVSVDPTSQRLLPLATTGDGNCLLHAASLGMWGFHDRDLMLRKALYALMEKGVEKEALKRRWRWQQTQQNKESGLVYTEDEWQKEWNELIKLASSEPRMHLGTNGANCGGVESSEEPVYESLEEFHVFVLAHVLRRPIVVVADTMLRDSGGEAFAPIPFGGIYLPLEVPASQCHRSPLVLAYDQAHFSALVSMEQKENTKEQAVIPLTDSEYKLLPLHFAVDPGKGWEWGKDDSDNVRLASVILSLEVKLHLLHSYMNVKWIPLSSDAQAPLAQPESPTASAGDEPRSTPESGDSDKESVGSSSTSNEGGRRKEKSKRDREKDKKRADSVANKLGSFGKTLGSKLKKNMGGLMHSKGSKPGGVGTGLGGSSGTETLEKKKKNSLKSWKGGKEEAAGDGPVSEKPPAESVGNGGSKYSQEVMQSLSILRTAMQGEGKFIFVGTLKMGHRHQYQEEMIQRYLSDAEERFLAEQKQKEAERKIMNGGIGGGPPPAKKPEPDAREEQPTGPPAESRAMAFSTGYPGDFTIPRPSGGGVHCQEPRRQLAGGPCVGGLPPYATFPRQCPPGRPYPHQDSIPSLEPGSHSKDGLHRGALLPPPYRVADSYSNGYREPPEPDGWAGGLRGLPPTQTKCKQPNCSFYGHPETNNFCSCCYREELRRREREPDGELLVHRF
Chain of UniProt Q9UHP3 (Q9UHP3 whole entry): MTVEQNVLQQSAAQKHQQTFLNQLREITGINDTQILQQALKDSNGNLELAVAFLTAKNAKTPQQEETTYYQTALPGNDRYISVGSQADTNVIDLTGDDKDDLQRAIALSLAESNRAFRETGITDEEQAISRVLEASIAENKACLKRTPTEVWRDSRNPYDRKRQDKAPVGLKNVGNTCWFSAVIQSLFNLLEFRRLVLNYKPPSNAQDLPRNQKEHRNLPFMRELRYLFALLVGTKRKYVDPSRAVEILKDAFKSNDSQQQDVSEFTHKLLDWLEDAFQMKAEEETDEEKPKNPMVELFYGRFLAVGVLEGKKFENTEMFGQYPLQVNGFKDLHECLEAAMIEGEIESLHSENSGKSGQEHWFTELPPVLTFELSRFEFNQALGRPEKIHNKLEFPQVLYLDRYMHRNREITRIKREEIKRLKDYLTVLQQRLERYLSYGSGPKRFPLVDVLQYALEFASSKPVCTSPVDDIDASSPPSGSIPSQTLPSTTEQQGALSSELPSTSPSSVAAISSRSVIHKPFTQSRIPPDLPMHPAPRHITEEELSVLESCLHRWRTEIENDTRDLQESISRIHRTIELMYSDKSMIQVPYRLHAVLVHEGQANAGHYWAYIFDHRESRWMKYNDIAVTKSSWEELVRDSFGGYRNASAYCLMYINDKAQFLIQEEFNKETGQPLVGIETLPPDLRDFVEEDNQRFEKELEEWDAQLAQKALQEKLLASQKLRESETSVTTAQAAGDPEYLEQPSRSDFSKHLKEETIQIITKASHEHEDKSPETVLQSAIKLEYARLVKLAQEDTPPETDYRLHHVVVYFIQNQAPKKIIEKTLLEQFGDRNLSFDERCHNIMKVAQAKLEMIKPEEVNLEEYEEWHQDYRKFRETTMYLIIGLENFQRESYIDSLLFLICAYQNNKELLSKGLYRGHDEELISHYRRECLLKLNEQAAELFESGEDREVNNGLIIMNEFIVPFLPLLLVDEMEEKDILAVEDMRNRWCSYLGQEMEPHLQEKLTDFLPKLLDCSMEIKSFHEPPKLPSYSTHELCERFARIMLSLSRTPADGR

Target	log2 ratio of Biotin-Ahx-Ub-VS probe labelling
USP9X (UniProt Q93008)	-0.16 (inactive)
USP25 (UniProt Q9UHP3)	-0.183 (inactive)
ATXN3 (UniProt P54252)	-0.301 (inactive)
USP48 (UniProt Q86UV5)	-0.22 (inactive)
USP24 (UniProt Q9UPU5)	-0.396 (inactive)
USP4 (UniProt Q13107)	-0.146 (inactive)
UniProt Q9P2H5	-0.151 (inactive)
OTUD7B (UniProt Q6GQQ9)	-0.251 (inactive)
